# Test results from the OligoGym collection.
# Target: GALNT9
# Assay: pooled miR-30 sensor sort-seq; sequence = guide strand
# Details: shRNA
# Also: reference of the scale not given here.
row,Sequence,sensor-assay potency score (higher = more potent)
1,TTTGTCGCTGTCCATGTCCTCC,-0.772
2,TTGTAGACCCTCATCTCCGGGT,-0.631
3,TAGTAGTCAATGTCGTTGTTGT,0.0429
4,TTGTTGTAGGGCTTCCTGGTGC,0.157
5,ATAGTAGTCAATGTCGTTGTTG,-0.487
6,TTGCTGTTTCTCACCTCTCCGT,-0.669
7,TTTCTGATCATCCACTTCTGCC,-1.06
8,TGATGTGTGACTTAGGTCTTGG,0.117
9,TTACCAGACCACAAGGAGCTGC,-0.143

# Target: GALNTL4
# Assay: as above
# Details: shRNA
row,Sequence,sensor-assay potency score (higher = more potent)
1,TACTCTTCTATCTCAAAGTTGT,-0.112
2,TTTGTCTTCCTCCAGCTTCTTG,-1.15
3,TTGTCATCATCATCCACGGTGG,-0.503
4,TTGATATCATACCATCACCTAC,-1.18
5,ATATTCGGTCAGCTTCTCCTTC,-0.121
6,TTCCTCCAGCTTCTTGTCGGGC,-1.36
7,AATAGTTTGATATCATACCATC,-1.73
8,TTCAGTTCCTCGTTACTGCTGT,0.73
9,TTGACGTCCACCAGGCATCGGT,-0.813
10,TCGGTTGTCATCATCATCCACG,-0.664
11,TGGATCTGCTGACTGCTCGTGT,-0.605

# Target: GALT
# Assay: as above
# Details: shRNA
row,Sequence,sensor-assay potency score (higher = more potent)
1,AAGCATTTCGTAGCCAACCATG,-1.22
2,TAGCAGGGGCTCTCCATGCTGA,-0.945
3,TTTTCAAAGATCTGCACCCAAG,-1.61
4,TTCCTTCCTGAGTAGCTCCTGG,-0.401
5,TTGCCCGGAAGGTTGCTGCTGC,-0.354
6,TAGCCAACCATGAATTTCCGGA,-0.189
7,TTCACCTCTCCGTTGGCTCGGA,-0.467
8,TTCCTGAGTAGCTCCTGGCGGC,-0.283
9,TAATTCAGCAAGACTGTTGAAA,0.0574
10,TATAGGCCTGCTGAGATCGCTC,-0.708
11,ATATCTGGCAGGAAACTGCTGG,-0.342
12,AAGGGGACCAGTACTAACCAGT,-0.813
13,TACTAACCAGTGCTCACTGGTT,-0.859
14,ATACTTGGTCAAGAGCTTCTTC,-0.165
15,TAGATCATCACGCTCAGCAGGG,-0.0859
16,TTGGTCAAGAGCTTCTTCATGA,-0.31
17,TTGTCAAACAGGAAGGTGCTAT,-0.0645
18,AAGAGCTTCTTCATGATGGAGG,-0.296
19,TTTGTTTTCAAAGATCTGCACC,-0.471
20,TGAGCAAGCATTTCGTAGCCAA,-0.524
